Experimental data published in paper PMC7862700, “An all-to-all approach to the identification of sequence-specific readers for epigenetic DNA modifications on cytosine”.

How the values were obtained:
Assay in all cases: DAPPL (digital affinity profiling via proximity ligation, sequencing); 10 mM Tris-HCl pH 7.5, 50 mM NaCl, 1 mM DTT, 4% glycerol, room temperature, 30 min; GST-TFs on glutathione beads, 16-mer random dsDNA library, 0.1% formaldehyde crosslink after washing; high values mean tight binding
FEV = molecular target: T1, FEV (Homo sapiens, UniProt Q99581 1-238); settings: protein: recombinant; tags: N-terminal GST; dsDNA, one strand shown
T1 sequence: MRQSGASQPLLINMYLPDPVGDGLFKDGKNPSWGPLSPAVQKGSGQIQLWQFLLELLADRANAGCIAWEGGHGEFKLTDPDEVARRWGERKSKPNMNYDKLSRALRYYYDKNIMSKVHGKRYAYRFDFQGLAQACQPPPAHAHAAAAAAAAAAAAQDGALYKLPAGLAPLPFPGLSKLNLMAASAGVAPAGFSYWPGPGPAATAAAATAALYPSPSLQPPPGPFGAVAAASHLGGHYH
In short: (§1)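 Each value of binding signal is a hexamer's read frequency for a factor divided by the same hexamer's frequency in the tag-only sample. Barcoded, bead-captured GST fusions of human transcription factors made in yeast were pooled with that sample and incubated with 200 nmole of a random double-stranded 16-mer DNA library in Tris/NaCl/DTT/glycerol buffer at room temperature for 30 min. Washing, 0.1% formaldehyde crosslinking, proximity ligation, PCR and Illumina NextSeq500 sequencing followed.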

ETV5 = ETV5 (Homo sapiens, UniProt P41161 1-510); settings: protein: recombinant; tags: N-terminal GST; dsDNA, one strand shown
Sequence of ETV5 (P41161 whole entry): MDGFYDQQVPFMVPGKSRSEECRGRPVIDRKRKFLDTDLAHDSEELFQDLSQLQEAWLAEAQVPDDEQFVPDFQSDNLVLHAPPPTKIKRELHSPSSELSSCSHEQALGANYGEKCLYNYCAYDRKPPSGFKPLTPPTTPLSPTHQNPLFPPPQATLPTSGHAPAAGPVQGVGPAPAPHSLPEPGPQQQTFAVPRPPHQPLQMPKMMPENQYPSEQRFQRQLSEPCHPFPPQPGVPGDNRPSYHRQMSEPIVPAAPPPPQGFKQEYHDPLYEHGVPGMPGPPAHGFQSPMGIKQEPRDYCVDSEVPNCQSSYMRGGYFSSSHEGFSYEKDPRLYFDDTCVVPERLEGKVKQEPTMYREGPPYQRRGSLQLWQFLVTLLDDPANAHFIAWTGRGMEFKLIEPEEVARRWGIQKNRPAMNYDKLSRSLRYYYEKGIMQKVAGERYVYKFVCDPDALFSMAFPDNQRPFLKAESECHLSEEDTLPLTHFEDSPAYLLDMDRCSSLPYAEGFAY
In short: as §1

HSF1 = HSF1 (Homo sapiens, UniProt Q00613 1-529); settings: protein: recombinant; tags: N-terminal GST; chain copies: 3; dsDNA, one strand shown
Sequence of HSF1 (Q00613 whole entry): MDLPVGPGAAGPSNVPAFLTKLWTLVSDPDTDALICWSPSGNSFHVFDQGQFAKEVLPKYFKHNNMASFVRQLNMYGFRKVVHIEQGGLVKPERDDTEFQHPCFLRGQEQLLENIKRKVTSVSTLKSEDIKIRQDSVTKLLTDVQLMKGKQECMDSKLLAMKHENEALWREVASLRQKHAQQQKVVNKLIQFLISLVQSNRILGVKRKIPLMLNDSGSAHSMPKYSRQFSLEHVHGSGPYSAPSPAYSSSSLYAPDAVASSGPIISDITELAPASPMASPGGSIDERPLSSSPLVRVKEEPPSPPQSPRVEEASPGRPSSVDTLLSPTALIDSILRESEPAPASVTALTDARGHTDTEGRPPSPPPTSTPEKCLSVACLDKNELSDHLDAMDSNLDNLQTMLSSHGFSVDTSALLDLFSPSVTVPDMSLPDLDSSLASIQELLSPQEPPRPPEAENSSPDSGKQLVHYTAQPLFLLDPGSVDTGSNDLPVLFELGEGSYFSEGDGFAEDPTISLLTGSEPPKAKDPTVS
In short: as §1

SPIC = molecular target: T2, SPIC (Homo sapiens, UniProt Q8N5J4 1-248); settings: protein: recombinant; tags: N-terminal GST; dsDNA, one strand shown
T2 sequence: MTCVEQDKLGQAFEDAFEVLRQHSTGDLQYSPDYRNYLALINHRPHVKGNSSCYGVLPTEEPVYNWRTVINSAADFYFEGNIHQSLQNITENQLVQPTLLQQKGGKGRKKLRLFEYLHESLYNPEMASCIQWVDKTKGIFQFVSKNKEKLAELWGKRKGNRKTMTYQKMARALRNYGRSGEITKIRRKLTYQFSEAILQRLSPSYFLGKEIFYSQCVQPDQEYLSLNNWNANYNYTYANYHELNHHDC
In short: as §1

ELF4 = ELF4 (Homo sapiens, UniProt Q99607 1-663); settings: protein: recombinant; tags: N-terminal GST; dsDNA, one strand shown
Sequence of ELF4 (Q99607 whole entry): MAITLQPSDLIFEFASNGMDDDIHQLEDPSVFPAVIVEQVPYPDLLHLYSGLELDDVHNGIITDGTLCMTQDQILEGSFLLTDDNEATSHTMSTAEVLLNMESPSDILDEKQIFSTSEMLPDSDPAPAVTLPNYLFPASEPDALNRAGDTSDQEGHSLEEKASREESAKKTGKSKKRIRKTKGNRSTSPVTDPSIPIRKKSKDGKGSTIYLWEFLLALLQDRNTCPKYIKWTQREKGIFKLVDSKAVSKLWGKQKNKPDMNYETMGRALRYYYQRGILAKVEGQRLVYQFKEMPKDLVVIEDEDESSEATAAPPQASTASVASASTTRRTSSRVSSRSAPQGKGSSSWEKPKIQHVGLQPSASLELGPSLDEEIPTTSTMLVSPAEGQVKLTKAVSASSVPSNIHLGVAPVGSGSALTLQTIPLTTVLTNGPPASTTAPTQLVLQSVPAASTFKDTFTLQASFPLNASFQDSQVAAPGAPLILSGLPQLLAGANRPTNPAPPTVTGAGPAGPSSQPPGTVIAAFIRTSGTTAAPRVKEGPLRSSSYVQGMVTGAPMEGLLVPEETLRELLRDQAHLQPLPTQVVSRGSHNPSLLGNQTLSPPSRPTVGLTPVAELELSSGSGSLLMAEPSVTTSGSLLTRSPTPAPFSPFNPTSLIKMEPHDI
In short: as §1

ELK4 = molecular target: T3, ELK4 (Homo sapiens, UniProt P28324-2 1-405); settings: protein: recombinant; tags: N-terminal GST; dsDNA, one strand shown
T3 sequence: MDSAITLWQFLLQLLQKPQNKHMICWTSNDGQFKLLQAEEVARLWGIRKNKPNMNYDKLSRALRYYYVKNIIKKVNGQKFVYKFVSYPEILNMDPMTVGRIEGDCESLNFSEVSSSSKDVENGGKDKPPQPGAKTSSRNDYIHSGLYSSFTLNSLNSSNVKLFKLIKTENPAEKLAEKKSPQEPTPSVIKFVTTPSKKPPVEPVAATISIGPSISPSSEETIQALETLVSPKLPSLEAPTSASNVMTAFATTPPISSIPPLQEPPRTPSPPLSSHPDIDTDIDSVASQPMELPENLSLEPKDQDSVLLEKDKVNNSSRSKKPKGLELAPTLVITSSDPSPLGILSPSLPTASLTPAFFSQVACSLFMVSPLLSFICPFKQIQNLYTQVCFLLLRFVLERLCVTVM
In short: as §1

ETV2 = molecular target: T4, ETV2 (Homo sapiens, UniProt O00321 1-342); settings: protein: recombinant; tags: N-terminal GST; dsDNA, one strand shown
T4 sequence: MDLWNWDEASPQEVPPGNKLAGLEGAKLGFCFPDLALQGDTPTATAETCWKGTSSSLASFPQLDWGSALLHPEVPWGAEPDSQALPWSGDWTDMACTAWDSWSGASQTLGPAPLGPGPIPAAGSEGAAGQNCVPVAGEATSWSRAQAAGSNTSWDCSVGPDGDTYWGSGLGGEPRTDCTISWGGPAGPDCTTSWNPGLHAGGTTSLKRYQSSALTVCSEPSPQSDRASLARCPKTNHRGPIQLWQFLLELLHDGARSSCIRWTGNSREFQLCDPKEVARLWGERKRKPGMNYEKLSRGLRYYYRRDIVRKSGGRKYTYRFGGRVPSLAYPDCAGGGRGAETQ
In short: as §1

ELF3 = molecular target: T5, ELF3 (Homo sapiens, UniProt P78545 1-371); settings: protein: recombinant; tags: N-terminal GST; dsDNA, one strand shown
T5 sequence: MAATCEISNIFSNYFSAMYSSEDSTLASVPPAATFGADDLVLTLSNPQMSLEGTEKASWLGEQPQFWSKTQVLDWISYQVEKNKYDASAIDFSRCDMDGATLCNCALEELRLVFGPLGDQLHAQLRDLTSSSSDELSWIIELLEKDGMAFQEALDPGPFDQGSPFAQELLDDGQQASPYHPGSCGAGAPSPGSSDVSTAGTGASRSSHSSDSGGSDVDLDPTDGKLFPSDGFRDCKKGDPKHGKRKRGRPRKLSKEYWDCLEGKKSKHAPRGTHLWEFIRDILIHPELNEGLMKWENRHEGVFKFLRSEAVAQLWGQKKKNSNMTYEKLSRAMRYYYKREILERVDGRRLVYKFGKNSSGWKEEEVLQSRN
In short: as §1

CRX = CRX (Homo sapiens, UniProt O43186 1-299); settings: protein: recombinant; tags: N-terminal GST; dsDNA, one strand shown
Sequence of CRX (O43186 whole entry): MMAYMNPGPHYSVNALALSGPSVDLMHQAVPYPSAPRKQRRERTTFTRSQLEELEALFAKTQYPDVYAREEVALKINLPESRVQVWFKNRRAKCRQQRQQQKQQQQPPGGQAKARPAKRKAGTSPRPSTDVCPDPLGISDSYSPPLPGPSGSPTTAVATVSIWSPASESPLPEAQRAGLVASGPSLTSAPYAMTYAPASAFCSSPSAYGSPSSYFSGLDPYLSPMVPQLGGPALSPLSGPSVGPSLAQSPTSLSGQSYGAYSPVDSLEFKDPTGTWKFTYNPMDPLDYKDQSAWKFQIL
In short: as §1

ETV1 = ETV1 (Homo sapiens, UniProt P50549 1-477); settings: protein: recombinant; tags: N-terminal GST; dsDNA, one strand shown
Sequence of ETV1 (P50549 whole entry): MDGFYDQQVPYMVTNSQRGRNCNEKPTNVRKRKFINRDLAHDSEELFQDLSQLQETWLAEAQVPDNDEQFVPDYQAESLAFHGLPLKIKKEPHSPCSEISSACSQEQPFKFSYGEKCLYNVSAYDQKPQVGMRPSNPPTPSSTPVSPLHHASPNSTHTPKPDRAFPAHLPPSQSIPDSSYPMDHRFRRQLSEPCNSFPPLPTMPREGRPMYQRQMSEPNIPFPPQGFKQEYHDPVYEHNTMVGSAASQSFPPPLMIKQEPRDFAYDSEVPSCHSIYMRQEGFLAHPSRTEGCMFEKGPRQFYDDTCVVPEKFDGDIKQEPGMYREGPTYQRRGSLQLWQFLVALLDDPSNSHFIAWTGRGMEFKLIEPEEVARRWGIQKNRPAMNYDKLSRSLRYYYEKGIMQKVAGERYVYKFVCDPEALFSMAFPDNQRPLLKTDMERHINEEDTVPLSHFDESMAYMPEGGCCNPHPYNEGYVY
In short: as §1

ERF = molecular target: T6, ERF (Homo sapiens, UniProt P50548 1-548); settings: protein: recombinant; tags: N-terminal GST; dsDNA, one strand shown
T6 sequence: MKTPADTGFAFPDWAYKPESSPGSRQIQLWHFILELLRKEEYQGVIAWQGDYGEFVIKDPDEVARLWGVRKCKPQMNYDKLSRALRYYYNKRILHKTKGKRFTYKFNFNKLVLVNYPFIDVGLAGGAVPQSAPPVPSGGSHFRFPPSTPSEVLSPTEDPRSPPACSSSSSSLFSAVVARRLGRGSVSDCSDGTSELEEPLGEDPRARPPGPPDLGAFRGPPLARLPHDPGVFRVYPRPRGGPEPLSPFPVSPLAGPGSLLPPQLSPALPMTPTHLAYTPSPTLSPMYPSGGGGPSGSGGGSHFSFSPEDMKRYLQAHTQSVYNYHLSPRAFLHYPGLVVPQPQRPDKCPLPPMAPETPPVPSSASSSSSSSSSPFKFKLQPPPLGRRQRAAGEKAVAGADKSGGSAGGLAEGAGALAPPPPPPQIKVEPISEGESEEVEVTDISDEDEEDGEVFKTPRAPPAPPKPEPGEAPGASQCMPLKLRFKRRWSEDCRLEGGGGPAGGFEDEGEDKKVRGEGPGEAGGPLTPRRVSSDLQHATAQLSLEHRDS
In short: as §1

ETV3L = molecular target: T7, ETV3L (Homo sapiens, UniProt Q6ZN32 1-361); settings: protein: recombinant; tags: N-terminal GST; dsDNA, one strand shown
T7 sequence: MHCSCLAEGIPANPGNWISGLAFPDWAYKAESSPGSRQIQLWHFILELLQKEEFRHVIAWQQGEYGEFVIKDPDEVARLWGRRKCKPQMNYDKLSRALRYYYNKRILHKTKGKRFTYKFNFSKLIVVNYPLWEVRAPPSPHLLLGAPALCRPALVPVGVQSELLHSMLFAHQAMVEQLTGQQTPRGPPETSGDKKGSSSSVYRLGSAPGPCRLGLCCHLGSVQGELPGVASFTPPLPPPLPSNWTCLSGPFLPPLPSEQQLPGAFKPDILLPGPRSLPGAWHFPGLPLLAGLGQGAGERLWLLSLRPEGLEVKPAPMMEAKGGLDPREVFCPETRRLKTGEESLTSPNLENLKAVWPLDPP
In short: as §1

ETS2 = molecular target: T8, ETS2 (Homo sapiens, UniProt P15036 1-469); settings: protein: recombinant; tags: N-terminal GST; dsDNA, one strand shown
T8 sequence: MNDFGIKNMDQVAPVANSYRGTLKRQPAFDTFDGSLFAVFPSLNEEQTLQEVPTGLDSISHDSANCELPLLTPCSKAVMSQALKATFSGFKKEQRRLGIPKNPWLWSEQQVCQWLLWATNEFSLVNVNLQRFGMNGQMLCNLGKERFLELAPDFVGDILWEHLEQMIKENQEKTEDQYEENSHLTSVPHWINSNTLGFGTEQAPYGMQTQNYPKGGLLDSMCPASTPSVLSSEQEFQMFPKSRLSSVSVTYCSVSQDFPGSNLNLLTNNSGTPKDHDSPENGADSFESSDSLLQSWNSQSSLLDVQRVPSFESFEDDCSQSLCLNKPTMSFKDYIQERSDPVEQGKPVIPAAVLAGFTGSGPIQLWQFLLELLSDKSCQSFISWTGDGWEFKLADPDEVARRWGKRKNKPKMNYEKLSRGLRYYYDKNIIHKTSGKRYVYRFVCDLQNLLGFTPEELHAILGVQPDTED
In short: as §1

SPDEF = molecular target: T9, SPDEF (Homo sapiens, UniProt O95238 1-335); settings: protein: recombinant; tags: N-terminal GST; dsDNA, one strand shown
T9 sequence: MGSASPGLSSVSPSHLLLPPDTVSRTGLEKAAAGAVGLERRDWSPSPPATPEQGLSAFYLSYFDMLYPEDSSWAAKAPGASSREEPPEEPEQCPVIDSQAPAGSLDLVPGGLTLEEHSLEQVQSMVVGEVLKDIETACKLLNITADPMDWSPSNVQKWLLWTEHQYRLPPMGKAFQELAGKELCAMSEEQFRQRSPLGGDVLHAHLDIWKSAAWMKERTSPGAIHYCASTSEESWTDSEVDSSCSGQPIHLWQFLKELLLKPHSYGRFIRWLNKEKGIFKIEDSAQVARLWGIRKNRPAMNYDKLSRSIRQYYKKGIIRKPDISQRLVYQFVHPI
In short: as §1

ETV7 = molecular target: T10, ETV7 (Homo sapiens, UniProt Q9Y603 1-341); settings: protein: recombinant; tags: N-terminal GST; dsDNA, one strand shown
T10 sequence: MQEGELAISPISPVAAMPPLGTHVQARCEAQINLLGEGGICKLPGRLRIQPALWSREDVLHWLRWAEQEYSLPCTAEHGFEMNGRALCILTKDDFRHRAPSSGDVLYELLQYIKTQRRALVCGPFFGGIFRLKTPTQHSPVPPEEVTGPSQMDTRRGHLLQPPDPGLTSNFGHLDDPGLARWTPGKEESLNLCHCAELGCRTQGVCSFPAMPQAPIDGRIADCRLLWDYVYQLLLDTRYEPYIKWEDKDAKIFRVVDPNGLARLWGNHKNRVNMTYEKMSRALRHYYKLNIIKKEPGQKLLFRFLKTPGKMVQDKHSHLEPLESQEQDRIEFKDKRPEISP
In short: as §1

ELF5 = molecular target: T11, ELF5 (Homo sapiens, UniProt Q9UKW6-2 1-255); settings: protein: recombinant; tags: N-terminal GST; dsDNA, one strand shown
T11 sequence: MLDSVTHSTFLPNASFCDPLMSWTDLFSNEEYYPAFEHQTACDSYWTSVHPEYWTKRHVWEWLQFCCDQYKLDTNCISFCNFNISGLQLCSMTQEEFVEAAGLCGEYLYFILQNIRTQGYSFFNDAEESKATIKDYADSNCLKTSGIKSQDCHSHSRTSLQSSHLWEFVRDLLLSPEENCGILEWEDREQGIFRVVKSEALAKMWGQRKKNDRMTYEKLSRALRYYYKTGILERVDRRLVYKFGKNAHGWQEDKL
In short: as §1

ETV3 = molecular target: T12, ETV3 (Homo sapiens, UniProt P41162-2 1-143); settings: protein: recombinant; tags: N-terminal GST; dsDNA, one strand shown
T12 sequence: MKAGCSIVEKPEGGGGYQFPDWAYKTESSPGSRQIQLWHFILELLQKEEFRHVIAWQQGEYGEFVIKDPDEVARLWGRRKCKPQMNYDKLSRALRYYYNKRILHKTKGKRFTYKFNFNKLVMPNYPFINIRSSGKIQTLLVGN
In short: as §1

ETV6 = ETV6 (Homo sapiens, UniProt P41212 1-452); settings: protein: recombinant; tags: N-terminal GST; dsDNA, one strand shown
Sequence of ETV6 (P41212 whole entry): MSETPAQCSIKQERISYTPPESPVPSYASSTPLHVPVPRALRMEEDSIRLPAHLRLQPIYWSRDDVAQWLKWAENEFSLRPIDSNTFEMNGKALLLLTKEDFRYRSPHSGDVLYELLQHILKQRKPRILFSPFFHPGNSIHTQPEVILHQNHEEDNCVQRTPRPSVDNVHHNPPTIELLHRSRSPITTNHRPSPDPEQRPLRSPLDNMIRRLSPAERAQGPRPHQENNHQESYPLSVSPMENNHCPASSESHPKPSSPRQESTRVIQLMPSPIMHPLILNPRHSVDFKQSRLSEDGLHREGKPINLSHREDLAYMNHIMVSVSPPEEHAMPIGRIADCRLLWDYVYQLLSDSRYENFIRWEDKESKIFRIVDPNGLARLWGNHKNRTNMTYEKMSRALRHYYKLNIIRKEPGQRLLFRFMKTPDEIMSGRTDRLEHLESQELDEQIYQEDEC
In short: as §1

Sequence: TTGTGG
- binding signal (FEV): 1.27 fold enrichment (6-mer frequency, TF over GST control)
- binding signal (ETV5): 1.41 fold enrichment (6-mer frequency, TF over GST control)
- binding signal (HSF1): 1.37 fold enrichment (6-mer frequency, TF over GST control)
- binding signal (SPIC): 1.44 fold enrichment (6-mer frequency, TF over GST control)
- binding signal (ELF4): 1.51 fold enrichment (6-mer frequency, TF over GST control)
- binding signal (ELK4): 1.35 fold enrichment (6-mer frequency, TF over GST control)
- binding signal (ETV2): 1.29 fold enrichment (6-mer frequency, TF over GST control)
- binding signal (ELF3): 1.34 fold enrichment (6-mer frequency, TF over GST control)
- binding signal (CRX): 1.46 fold enrichment (6-mer frequency, TF over GST control)
- binding signal (ETV1): 1.27 fold enrichment (6-mer frequency, TF over GST control)
- binding signal (ERF): 1.33 fold enrichment (6-mer frequency, TF over GST control)
- binding signal (ETV3L): 1.6 fold enrichment (6-mer frequency, TF over GST control)
- binding signal (ETS2): 1.36 fold enrichment (6-mer frequency, TF over GST control)
- binding signal (SPDEF): 1.31 fold enrichment (6-mer frequency, TF over GST control)
- binding signal (ETV7): 1.34 fold enrichment (6-mer frequency, TF over GST control)
- binding signal (ELF5): 1.32 fold enrichment (6-mer frequency, TF over GST control)
- binding signal (ETV3): 1.37 fold enrichment (6-mer frequency, TF over GST control)
- binding signal (ETV6): 1.29 fold enrichment (6-mer frequency, TF over GST control)
